The source of these data is the supplement of paper PMC10849652.

Of roughly 7,900 targets only a part is listed; those with a hit were picked by preference. About 0.6% of all pairs of compound and target were hits. Values without a mark were called inactive.

Chain of UniProt O75477 (O75477 whole entry, looked up): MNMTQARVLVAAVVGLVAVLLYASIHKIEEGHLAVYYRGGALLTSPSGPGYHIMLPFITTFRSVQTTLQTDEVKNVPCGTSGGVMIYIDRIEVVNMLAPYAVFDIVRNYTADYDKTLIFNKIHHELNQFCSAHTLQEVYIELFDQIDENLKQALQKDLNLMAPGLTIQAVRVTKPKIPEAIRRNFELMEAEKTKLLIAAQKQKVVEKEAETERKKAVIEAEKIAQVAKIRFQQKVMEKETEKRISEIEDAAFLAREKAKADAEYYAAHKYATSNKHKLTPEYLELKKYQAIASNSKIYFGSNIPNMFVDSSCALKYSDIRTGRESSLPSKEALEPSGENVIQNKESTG
Chain of UniProt Q96DA6 (Q96DA6 whole entry, looked up): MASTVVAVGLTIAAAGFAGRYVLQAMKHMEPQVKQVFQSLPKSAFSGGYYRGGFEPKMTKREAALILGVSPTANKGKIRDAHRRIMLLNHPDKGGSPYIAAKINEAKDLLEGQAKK
Chain of UniProt P29692 (P29692 whole entry, looked up): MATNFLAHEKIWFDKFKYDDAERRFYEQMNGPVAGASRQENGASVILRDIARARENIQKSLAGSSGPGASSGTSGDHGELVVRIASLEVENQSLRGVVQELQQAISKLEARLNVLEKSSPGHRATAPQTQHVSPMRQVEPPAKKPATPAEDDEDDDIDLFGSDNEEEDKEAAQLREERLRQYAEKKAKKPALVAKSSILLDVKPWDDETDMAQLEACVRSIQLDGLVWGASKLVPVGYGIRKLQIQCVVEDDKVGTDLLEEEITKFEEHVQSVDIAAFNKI
Chain of UniProt Q8IYI6 (Q8IYI6 whole entry, looked up): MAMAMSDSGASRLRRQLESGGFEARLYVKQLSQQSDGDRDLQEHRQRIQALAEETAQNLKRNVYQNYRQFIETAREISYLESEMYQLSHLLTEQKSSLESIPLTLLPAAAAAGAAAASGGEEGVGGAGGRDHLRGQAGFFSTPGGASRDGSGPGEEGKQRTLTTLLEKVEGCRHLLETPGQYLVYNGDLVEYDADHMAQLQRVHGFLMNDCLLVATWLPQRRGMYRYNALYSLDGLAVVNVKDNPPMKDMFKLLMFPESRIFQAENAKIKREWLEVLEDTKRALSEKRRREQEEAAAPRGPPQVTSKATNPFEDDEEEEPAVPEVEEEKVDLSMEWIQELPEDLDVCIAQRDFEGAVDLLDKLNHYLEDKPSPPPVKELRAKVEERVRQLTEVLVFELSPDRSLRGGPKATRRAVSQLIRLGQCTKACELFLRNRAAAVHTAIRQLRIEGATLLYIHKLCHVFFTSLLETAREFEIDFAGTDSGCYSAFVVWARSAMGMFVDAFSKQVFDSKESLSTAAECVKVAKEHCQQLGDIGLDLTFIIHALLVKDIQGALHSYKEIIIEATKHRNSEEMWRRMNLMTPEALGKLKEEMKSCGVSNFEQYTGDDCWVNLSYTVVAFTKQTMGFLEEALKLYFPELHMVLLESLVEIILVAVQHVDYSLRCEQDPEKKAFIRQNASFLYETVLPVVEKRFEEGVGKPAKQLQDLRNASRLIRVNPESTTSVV
Chain of UniProt Q13011 (Q13011 whole entry, looked up): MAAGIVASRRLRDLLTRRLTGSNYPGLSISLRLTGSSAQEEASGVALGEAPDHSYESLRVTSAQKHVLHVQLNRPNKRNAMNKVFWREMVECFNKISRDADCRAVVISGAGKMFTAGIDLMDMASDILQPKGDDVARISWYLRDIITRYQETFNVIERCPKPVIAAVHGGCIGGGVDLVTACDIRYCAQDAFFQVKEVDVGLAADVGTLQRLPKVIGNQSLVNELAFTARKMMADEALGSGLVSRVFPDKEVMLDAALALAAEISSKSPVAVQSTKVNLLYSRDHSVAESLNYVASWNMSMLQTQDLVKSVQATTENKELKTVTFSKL
Chain of UniProt Q7L576 (Q7L576 whole entry, looked up): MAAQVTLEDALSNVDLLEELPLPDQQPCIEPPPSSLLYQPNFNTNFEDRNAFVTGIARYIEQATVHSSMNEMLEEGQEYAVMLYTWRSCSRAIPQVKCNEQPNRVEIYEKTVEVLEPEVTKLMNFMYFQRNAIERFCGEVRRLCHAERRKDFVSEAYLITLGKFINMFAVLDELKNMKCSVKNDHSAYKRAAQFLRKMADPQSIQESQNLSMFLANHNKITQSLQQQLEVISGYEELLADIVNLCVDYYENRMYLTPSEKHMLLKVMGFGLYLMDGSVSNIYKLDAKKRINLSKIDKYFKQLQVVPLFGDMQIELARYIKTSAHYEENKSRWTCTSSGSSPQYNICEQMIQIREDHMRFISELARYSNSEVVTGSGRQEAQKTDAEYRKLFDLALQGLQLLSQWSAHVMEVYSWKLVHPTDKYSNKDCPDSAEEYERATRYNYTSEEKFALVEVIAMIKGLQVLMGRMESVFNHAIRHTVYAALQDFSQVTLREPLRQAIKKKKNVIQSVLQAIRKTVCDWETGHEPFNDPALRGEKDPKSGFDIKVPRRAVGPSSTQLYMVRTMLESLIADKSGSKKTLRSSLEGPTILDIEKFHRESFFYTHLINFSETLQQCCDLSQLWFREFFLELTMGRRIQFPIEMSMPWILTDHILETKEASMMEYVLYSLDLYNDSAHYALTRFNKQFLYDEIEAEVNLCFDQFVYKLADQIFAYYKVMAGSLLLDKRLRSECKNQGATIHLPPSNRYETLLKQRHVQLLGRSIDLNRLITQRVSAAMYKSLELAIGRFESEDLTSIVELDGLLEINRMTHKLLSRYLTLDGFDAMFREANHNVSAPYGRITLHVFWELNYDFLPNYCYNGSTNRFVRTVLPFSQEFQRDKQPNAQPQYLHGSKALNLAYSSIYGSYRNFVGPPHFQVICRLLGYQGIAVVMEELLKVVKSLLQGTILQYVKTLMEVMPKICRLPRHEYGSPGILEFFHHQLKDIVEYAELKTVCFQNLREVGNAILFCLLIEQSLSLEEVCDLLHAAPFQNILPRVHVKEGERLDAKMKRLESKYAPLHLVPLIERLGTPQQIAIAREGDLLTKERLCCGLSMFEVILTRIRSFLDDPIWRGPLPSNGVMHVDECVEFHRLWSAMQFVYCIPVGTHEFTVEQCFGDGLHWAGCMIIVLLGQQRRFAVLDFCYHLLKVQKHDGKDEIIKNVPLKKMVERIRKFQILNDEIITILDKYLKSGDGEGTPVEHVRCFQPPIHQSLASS
Chain of UniProt Q9UBQ6 (Q9UBQ6 whole entry, looked up): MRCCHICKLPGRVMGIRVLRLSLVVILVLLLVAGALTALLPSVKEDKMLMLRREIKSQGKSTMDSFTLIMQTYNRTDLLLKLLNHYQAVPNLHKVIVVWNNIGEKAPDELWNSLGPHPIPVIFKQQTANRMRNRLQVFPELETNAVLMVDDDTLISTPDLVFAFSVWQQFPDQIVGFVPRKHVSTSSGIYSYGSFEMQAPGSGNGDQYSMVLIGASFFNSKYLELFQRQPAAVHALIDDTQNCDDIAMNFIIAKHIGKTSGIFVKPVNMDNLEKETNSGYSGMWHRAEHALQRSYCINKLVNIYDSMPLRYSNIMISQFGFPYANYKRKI
Chain of UniProt P24534 (P24534 whole entry, looked up): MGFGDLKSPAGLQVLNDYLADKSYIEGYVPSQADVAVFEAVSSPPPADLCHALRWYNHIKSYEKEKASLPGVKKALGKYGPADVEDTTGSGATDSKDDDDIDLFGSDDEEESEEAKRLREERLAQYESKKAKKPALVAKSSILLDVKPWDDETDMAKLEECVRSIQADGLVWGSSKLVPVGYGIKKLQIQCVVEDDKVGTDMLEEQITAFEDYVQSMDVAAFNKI
Chain of UniProt O94905 (O94905 whole entry, looked up): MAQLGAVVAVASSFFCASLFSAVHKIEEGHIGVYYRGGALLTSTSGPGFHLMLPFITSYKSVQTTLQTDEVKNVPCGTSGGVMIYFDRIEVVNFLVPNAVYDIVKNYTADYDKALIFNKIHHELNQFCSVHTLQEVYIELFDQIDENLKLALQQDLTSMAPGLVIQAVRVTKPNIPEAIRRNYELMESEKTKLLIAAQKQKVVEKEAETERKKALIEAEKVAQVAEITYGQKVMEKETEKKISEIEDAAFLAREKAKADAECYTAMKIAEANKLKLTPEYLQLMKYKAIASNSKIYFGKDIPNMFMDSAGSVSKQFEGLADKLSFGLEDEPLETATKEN
Chain of UniProt Q96DF8 (Q96DF8 whole entry, looked up): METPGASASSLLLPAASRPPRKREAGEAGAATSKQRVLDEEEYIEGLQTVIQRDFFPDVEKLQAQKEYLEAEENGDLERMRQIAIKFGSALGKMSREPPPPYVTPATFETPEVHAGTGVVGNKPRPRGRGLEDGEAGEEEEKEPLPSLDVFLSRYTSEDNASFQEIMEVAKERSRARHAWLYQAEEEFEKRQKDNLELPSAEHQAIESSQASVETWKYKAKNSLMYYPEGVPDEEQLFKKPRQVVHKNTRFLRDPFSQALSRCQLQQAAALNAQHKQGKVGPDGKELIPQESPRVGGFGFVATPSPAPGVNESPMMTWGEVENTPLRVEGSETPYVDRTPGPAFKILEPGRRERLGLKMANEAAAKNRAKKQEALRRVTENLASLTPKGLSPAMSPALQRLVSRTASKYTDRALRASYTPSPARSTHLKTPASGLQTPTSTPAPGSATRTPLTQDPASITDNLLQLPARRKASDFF
Chain of UniProt P53634 (P53634 whole entry, looked up): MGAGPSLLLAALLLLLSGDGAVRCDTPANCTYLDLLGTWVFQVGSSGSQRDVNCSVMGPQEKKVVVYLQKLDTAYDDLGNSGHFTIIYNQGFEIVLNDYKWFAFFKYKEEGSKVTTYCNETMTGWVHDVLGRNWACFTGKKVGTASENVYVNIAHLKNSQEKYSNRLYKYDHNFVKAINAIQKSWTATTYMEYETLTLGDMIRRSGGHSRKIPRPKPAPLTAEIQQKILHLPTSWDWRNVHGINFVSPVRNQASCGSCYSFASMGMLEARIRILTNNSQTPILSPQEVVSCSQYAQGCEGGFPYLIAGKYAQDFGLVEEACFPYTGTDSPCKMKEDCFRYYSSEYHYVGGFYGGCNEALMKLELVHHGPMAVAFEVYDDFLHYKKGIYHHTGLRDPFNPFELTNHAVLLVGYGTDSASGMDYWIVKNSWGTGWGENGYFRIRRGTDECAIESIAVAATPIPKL

Compound in this test: c1cn2cc(-c3ccc4cn[nH]c4c3)nc(Nc3ccc(N4CCOCC4)cc3)c2n1 [entospletinib]
The test can be described thus: log2 fold change, soluble protein after heating vs DMSO (PISA); higher = thermal stabilisation; K562 cells, 10 uM, 30 min; active = over 0.2 and 3.5 SD of the protein, either way, in both replicates (recomputed). An outline of the steps:
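K562 cells at 2×10^6 cells/mL were treated with 10 μM compound for 30 min. Aliquots were heated for 3 min across 48°C-58°C, pooled, and extracted in PBS with 0.5% NP-40 at 4°C; soluble protein was the supernatant after 21,000xg for 90 min. Soluble protein was quantified by TMTpro 16plex LC-MS/MS with channel sums equalised, and reported as log2 fold change in thermal stability against DMSO controls, with values from duplicates.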
With EIF4A1 (UniProt P60842), the log2 fold change was -0.083. Consider CYFIP1 (UniProt Q7L576), for which the log2 fold change was -0.018. For the target CYP51A1 (UniProt Q16850), the log2 fold change was 0.093. The value for DNAJC19 (UniProt Q96DA6) was 0.026; that for EXOC8 (UniProt Q8IYI6) was -0.013; that for FAM114A2 (UniProt Q9NRY5) was -0.022. For EEF1G isoform 2 (UniProt P26641), the log2 fold change was -0.012. The result for CUX1 isoform 2 (UniProt Q13948) reads -0.019. With FAM193B (UniProt Q96PV7), the log2 fold change is -0.031. For ECH1 (UniProt Q13011), the log2 fold change is 0.024.

In the case of EEF1B2 (UniProt P24534), the log2 fold change is 0.038. Turning to DHRS13 (UniProt Q6UX07), the log2 fold change is -0.111. As for DBR1 (UniProt Q9UK59), the log2 fold change is 0. With DOLPP1 (UniProt Q86YN1), the log2 fold change is 0.055. The value for ECPAS (UniProt Q5VYK3) was -0.025; that for DHCR24 (UniProt Q15392) was -0.016; that for CTSB (UniProt P07858) was 0.008.

On to DUS3L (UniProt Q96G46), for which the log2 fold change was -0.086.

In the case of EXOC2 (UniProt Q96KP1), the log2 fold change was -0.005.

Take DPP8 (UniProt Q6V1X1): the log2 fold change was -0.377 (active). With EPHX2 (UniProt P34913), the log2 fold change was 0.05. On to CTSC (UniProt P53634), for which the log2 fold change is -0.047.

In the case of DHCR7 (UniProt Q9UBM7), the log2 fold change was -0.045. For EXTL2 (UniProt Q9UBQ6), the log2 fold change was 0.03.

As for EEF1D isoform 2 (UniProt P29692), the log2 fold change is 0.031. The result for EED, A0A5F9ZI63 reads 0.037; that for FAM160A2 isoform 2 (UniProt Q8N612), 0.039. For the target DHX40 (UniProt Q8IX18), the log2 fold change was -0.055. Regarding DNAH10 (UniProt Q8IVF4), the log2 fold change was -0.132.

For the target DCAF16 (UniProt Q9NXF7), the log2 fold change is 0. In the case of EDC3 (UniProt Q96F86), the log2 fold change was -0.068. Turning to ERLIN1 (UniProt O75477), the log2 fold change was -0.049.

As to ESS2 (UniProt Q96DF8), the log2 fold change is 0.118. DLD (UniProt P09622): the log2 fold change is 0.051. The value for ERLIN2 (UniProt O94905) was -0.062.
